Source: PubChem
Rows were chosen to be rich in hits. Some 1.6% of all compounds tested hit in one or more screens of this group.
KCNQ2 block: blocks the rat KCNQ2 potassium channel; O88943; CHO-K1 KCNQ2, FluxOR thallium flux, 20 min; stronger effect = lower value; B-score at 10 µM; 310,000 tested, 1.1% active;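 active means fluorescence ratio B-score at most minus 3 library SDs, with starting brightness B-score within 2 library SDs, cut at about -5.5 in these data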
Target sequence (O88943 whole entry, looked up): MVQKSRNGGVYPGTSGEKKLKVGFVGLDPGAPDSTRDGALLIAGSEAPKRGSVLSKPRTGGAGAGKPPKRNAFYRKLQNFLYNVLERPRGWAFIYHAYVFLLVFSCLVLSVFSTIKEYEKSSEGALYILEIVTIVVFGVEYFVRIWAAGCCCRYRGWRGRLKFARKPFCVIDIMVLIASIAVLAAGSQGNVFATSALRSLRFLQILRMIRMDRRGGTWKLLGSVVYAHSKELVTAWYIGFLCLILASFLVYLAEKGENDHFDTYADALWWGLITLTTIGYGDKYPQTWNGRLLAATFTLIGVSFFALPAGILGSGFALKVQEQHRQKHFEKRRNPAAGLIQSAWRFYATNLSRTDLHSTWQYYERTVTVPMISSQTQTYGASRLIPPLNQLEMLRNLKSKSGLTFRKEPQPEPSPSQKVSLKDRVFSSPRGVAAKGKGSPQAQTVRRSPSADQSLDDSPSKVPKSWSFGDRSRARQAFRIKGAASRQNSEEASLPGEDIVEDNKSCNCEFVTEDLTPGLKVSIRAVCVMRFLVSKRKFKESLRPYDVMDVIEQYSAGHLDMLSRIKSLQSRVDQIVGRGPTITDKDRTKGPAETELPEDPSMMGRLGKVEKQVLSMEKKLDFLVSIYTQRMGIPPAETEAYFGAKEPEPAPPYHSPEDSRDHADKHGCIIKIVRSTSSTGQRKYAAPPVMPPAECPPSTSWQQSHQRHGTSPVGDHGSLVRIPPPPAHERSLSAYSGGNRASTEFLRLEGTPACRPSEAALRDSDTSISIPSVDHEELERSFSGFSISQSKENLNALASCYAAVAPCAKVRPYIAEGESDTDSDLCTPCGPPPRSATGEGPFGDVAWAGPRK
KCNQ2 enhance: enhances the rat KCNQ2 potassium channel; CHO-K1 KCNQ2, FluxOR thallium flux fluorescence; stronger effect = higher value; 310,000 tested, 0.54% active; O88943; B-score at 10 µM;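 active means fluorescence ratio B-score at least 3 SD of library B-scores, with initial fluorescence B-score within 3 of them, cut at about 5.3 in these data; same plate scores as AID 2156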;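 further: B-score of peak minus minimum over baseline fluorescence ratio after K+ and Tl+ stimulus; positive B-score means potentiation of KCNQ2 with more thallium influx and brighter signal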
Kir21 conf inh: confirmation of mouse Kir2.1 potassium channel inhibitors. AID 2032. 2,300 tested, 41% active. Kir2.1-expressing cells, FluxOR thallium flux fluorescence; stronger effect = lower value. shares compounds with KCNQ2 enhance. Tl flux remaining, % of negative control (stronger effect = lower value), % at 10 µM;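 active means Primary-screen hit whose thallium flux fell at least 3 control SD below untreated wells in both duplicates, with normal baseline fluorescence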;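 further: 0% = blank wells without stimulus and 100% = stimulated no-compound controls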
HEK293 ctr: parental HEK293 activity in Kir2.1 inhibitor counter-screen; 2,300 tested, 19% active; shares compounds with KCNQ2 enhance; FluxOR signal as % of negative control (100 = no effect), % at 10 µM; parental HEK293 cells, FluxOR thallium flux fluorescence; 0% = unstimulated blank wells; AID 2105;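 active means dye signal at least 3 control SD above or below untreated wells in both duplicates, raw fluorescence within 3, either direction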;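 further: percent is based on the flux ratio of peak minus minimum fluorescence over baseline F0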
CHO-K1 ctr: parental CHO-K1 activity in KCNQ2 potentiator counter-screen; activity increase over 3SD of controls, % at 10 µM; 1,200 tested, 43% active; parental CHO-K1 cells, FluxOR thallium flux fluorescence; zero = vehicle mean+3SD, 100% = vehicle-minus-blank window; AID 2282; shares compounds with KCNQ2 enhance;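 active means signal rise of at least 3 SD above the untreated control mean, in both duplicate wells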;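 further: counter screen of KCNQ2 potentiator hits so any rise reflects channel-independent effects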
KCNQ1 pot spec: human KCNQ1 counter-target activity of KCNQ2 potentiators | activation over 3SD threshold, % at 10 µM | shares compounds with KCNQ2 enhance | AID 2283 | 1,200 tested, 28% active | CHO KCNQ1 stable, FluxOR thallium flux fluorescence; beyond 3SD, as % of vehicle-control signal;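 active means fluorescence ratio rise of at least 3 SD of vehicle wells above their mean, in both replicate wells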;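 further: 0% = vehicle mean plus 3 SD and 100% = vehicle minus unstimulated blank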
KCNQ2 pot confirm: rat KCNQ2 channel potentiator confirmation; shares compounds with KCNQ2 enhance; CHO-KCNQ2 cells, FluxOR thallium flux fluorescence; potentiation, less the hit threshold, % at 10 µM; 1,200 tested, 68% active; AID 2287;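 active means fluorescence ratio rising 3 SD or more over the vehicle control mean in both replicates, plus primary screen hit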;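 further: peak minus minimum thallium fluorescence divided by baseline after K/Tl stimulus; 0% = vehicle mean plus 3 SD and 100% = vehicle minus unstimulated blank difference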
Kir21 spec: tests whether KCNQ2 potentiators also affect mouse Kir2.1; 1,200 tested, 2% active; AID 2345; shares compounds with KCNQ2 enhance; activity over 3SD threshold, % at 10 µM; HEK293 Kir2.1, FluxOR thallium flux fluorescence;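 active means fluorescence ratio rise of at least 3 SD above the vehicle-control mean, seen in both replicates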;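 further: 0% = vehicle mean plus 3 SD and 100% = vehicle minus no-stimulus blank window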
KCNQ2 W236L MoA: potentiates the retigabine-insensitive rat KCNQ2 W236L mutant channel; CHO KCNQ2-W236L, automated patch clamp current; 940 tested, 10% active; current increase over 3SD of negative controls (%), stronger effect = higher value, % at 25 µM; shares compounds with KCNQ2 enhance;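 active means current increase at least 3 SD of the untreated controls above them in both duplicate recordings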
* hit, by the source's call.

Results for CC(=O)Oc1cc2c3c(c1)/C(=C1/SC(=S)NC1=O)C(=O)N3C(C)(C)C=C2C ?
KCNQ2 block: inactive; KCNQ2 enhance: 6.8*; Kir21 conf inh: inactive; HEK293 ctr: inactive; CHO-K1 ctr: -11; KCNQ1 pot spec: 12*; KCNQ2 pot confirm: -21; Kir21 spec: -21

What do the screens show for `Cc1ccccc1NC(=S)NC(NC(=O)COc1ccccc1)C(Cl)(Cl)Cl` (stereo not given)?
KCNQ2 block: inactive

What do the screens show for `COc1cccc(C(=O)NCc2ccco2)c1`?
KCNQ2 block: inactive; KCNQ2 enhance: 8.9*; Kir21 conf inh: inactive; HEK293 ctr: 74%*; CHO-K1 ctr: -10; KCNQ1 pot spec: -12; KCNQ2 pot confirm: -31; Kir21 spec: -45

How did COc1ccc(NC(=O)CN(c2ccccc2F)S(=O)(=O)c2ccc(C)cc2)c(OC)c1 do in these assays?
KCNQ2 block: inactive

Results for COc1ccccc1N1CCN(/N=C/c2ccc([N+](=O)[O-])cc2)CC1 ?
KCNQ2 block: inactive

What do the screens show for `CC1CCN(CC(O)CN2c3ccccc3Sc3ccccc32)CC1` (stereo not given)?
KCNQ2 block: inactive

What do the screens show for `CCC(NC(=S)NCc1ccc(F)cc1)c1ccc(C(C)C)cc1` (stereo not given)?
KCNQ2 block: inactive; KCNQ2 enhance: 7.2*; Kir21 conf inh: inactive; HEK293 ctr: inactive; CHO-K1 ctr: 78*; KCNQ1 pot spec: -13; KCNQ2 pot confirm: 21*; Kir21 spec: -29; KCNQ2 W236L MoA: inactive

What do the screens show for `CCc1ccc(NC(=O)CSCc2ccc(C(=O)O)cc2)cc1`?
KCNQ2 block: inactive; KCNQ2 enhance: 0.18

What do the screens show for `Cc1ccc(C(C)NC(=O)C2CCCO2)cc1C` (stereo not given)?
KCNQ2 block: inactive; KCNQ2 enhance: 0.75

Results for CCn1c(COc2ccc(C)cc2)nnc1SCc1ccc(C#N)cc1 ?
KCNQ2 block: inactive; Kir21 conf inh: 68%*; HEK293 ctr: inactive

How did O=C(O)c1cccc(NN=C2c3ccccc3-c3ccccc32)c1 do in these assays?
KCNQ2 block: inactive

Results for COCCCNC(=S)N1CCC(C(=O)c2ccc(Cl)cc2)CC1 ?
KCNQ2 block: inactive; KCNQ2 enhance: 0.22

Results for Cc1ccc(C2c3c(oc4ccccc4c3=O)C(=O)N2c2nncs2)cc1 (stereo not given) ?
KCNQ2 block: inactive; KCNQ2 enhance: 0.75

What do the screens show for `OCc1ccc(O)c2ncccc12`?
KCNQ2 block: inactive

Results for N=c1n(Cc2ccccc2)c2ccccc2n1CC(O)COc1ccccc1 (stereo not given) ?
KCNQ2 block: inactive; Kir21 conf inh: 38%*; HEK293 ctr: inactive

What do the screens show for `CCn1c(CNc2ccc(Cl)cc2)nnc1SCc1ccccc1`?
KCNQ2 block: inactive; Kir21 conf inh: 63%*; HEK293 ctr: inactive

What do the screens show for `O=C(c1ccc2ccccc2c1)C1CCCN(C(=O)c2noc3c2CCCC3)C1` (stereo not given)?
KCNQ2 block: inactive
